Assay results taken from PubChem BioAssay (NCI).
About 83,000 compounds went through this panel and 20% of them were active in at least one assay; those are over-represented in the sample as a whole.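 48-hour exposure, single concentration, 96-well plates; percent growth endpoint where 0 means no net growth. Active: below 10.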 Values without a mark were called inactive. Active and inactive are the calls of the source.

Legend:
Test in all cases: NCI-60 one-dose screen, 48 h (100 = growth as untreated, 0 = no growth, -100 = all killed)
Conditions in all cases: 10 µM unless noted
SK-MEL-2 melanoma = test system: SK-MEL-2 melanoma
EKVX NSCLC = test system: EKVX NSCLC
SN12C renal = test system: SN12C renal
UO-31 renal = test system: UO-31 renal
TK-10 renal = test system: TK-10 renal
ACHN renal = test system: ACHN renal
CAKI-1 renal = test system: CAKI-1 renal
A498 renal = test system: A498 renal
CCRF-CEM leukemia = test system: CCRF-CEM leukemia
MOLT-4 leukemia = test system: MOLT-4 leukemia
SR leukemia = test system: SR leukemia
RPMI-8226 leukemia = test system: RPMI-8226 leukemia
OVCAR-8 ovarian = test system: OVCAR-8 ovarian
OVCAR-5 ovarian = test system: OVCAR-5 ovarian
OVCAR-4 ovarian = test system: OVCAR-4 ovarian
SK-OV-3 ovarian = test system: SK-OV-3 ovarian
IGROV1 ovarian = test system: IGROV1 ovarian
OVCAR-3 ovarian = test system: OVCAR-3 ovarian
HS 578T breast = test system: HS 578T breast
NCI/ADR-RES ovarian = test system: NCI/ADR-RES ovarian

SMILES | growth (SK-MEL-2 melanoma) | growth (EKVX NSCLC) | growth (SN12C renal) | growth (UO-31 renal) | growth (TK-10 renal) | growth (ACHN renal) | growth (CAKI-1 renal) | growth (A498 renal) | growth (CCRF-CEM leukemia) | growth (MOLT-4 leukemia) | growth (SR leukemia) | growth (RPMI-8226 leukemia) | growth (OVCAR-8 ovarian) | growth (OVCAR-5 ovarian) | growth (OVCAR-4 ovarian) | growth (SK-OV-3 ovarian) | growth (IGROV1 ovarian) | growth (OVCAR-3 ovarian) | growth (HS 578T breast) | growth (NCI/ADR-RES ovarian)
CCCSc1nc(Nc2ccc(S(N)(=O)=O)cc2)c(C#N)c(-c2cc(OC)c(OC)c(OC)c2)n1 | 43% | 36.6% | 20.4% | 2.53% (active) | 50.4% | 11.8% | 25.6% | 80.8% | 8.03% (active) | -35.8% (active) | 6.66% (active) | 3.5% (active) | 10.2% | 58.5% | 27.5% | 64.9% | 34.9% | 24.6% | 30.7% | 15.1%
N/C(=N\c1nc2ccccc2s1)NC(=O)Nc1c(Cl)cccc1Cl | 6% (active) | 37.6% | 30.4% | 47.6% | 93.8% | 48.1% | 32% | 94.3% | 30% | 30% | 17.2% | 17.2% | 49.5% | 49.3% | 56.7% | 65.2% | 49.4% | 28.2% | 34.4% | 7.17% (active)
C=CC(=O)Nc1ccc(C)c(Oc2ccc(Cl)cc2)c1 | 41.8% | 62.6% | 45.3% | 24.4% | 74% | 65.4% | 61.7% | 58.5% | 57.9% | 45.3% | 24.3% | 23.8% | 38.5% | 64.8% | 56.2% | 77.4% | 46.4% | 36.6% | 51.8% | 37.3%
Nc1nnc(-c2c[nH]c3ncc(Br)cc23)c(-c2c[nH]c3ccc(F)cc23)n1 | 25.3% | 41.5% | 38.8% | 42.8% | 67% | 40.8% | 42.7% | 74% | 42.7% | 9.73% (active) | 13.6% | 33.7% | 39% | 48.6% | 59.6% | 80.5% | 37.4% | 33.2% | 28% | 70.7%
COc1ccc(C(=O)/C=C/c2ccc(OC)c(OCc3ccccc3)c2)cc1OC | 55.8% | 25.2% | 7.92% (active) | 19.3% | 20.5% | 21.8% | 39.4% | 108% | 12.9% | 8.07% (active) | 14.4% | 7.98% (active) | -7.56% (active) | 31.4% | 30.1% | 24.7% | 22.2% | 16.3% | 18.7% | -4.74% (active)
Cc1cc(C)cc(NC(=O)Cn2cc(COn3nnc4ccccc43)nn2)c1 | 105% | 102% | 97.3% | 92.5% | 100% | 100% | 97.4% | 118% | 105% | 100% | 90.1% | 108% | 104% | 102% | 109% | 103% | 104% | 129% | 102% | 102%
O=C(O)Cn1c(O)c(/C=C2/C=c3cc4c(cc3=NC2=O)OCCO4)sc1=S | 117% | 101% | 97.5% | 89.9% | 110% | 119% | 99.3% | 118% | 97.3% | 105% | 89.2% | 98.2% | 110% | 112% | 109% | 129% | 114% | 110% | 107% | 103%
Cc1cc2c(cc1Cl)C(=O)/C(=C/c1ccc(F)cc1)O2 | 122% | 90.8% | 82.1% | -80.7% (active) | 125% | 96.9% | 75.3% | 149% | 94.5% | 84.3% | 89.1% | 97.2% | 97.5% | 106% | 90.9% | 100% | 20.9% | 124% | 97.1% | 93.3%
